Compound activity deposited in PubChem by National Center for Advancing Translational Sciences (NCATS).
FLuc inh = Photinus pyralis luciferase inhibition; P08659; Potency, µM (titrated, usually from 115 µM), most hits filed as inhibitors; AID 1347043; purified P. pyralis luciferase, luminescence, biochemical; hit rate 2.5% among 76,000; note: % is set by controls: 0 for no effect and ±100 for the full control effect; nearly all actives have a fitted effect of over 65% in size
Target sequence (P08659 whole entry, looked up): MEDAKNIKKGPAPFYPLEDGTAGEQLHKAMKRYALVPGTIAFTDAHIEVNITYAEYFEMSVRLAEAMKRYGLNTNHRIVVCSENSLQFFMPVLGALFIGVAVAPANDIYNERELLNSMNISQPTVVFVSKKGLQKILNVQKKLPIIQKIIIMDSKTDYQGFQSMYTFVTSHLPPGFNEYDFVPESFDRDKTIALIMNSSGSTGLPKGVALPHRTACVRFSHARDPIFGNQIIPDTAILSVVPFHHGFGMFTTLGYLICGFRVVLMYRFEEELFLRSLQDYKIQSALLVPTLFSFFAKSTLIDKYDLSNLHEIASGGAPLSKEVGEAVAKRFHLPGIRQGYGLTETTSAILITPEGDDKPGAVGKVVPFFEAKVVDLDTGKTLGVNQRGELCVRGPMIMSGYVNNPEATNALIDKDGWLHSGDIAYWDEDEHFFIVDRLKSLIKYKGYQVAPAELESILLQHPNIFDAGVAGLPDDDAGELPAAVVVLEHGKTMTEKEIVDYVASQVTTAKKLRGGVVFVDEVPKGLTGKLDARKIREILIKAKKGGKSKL
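Purified P. pyralis luciferase (10nM final) in 50mM Tris acetate pH 7.5, 10mM Mg acetate, 0.01% Tween-20, 0.05% BSA with 10uM D-luciferin and 10uM ATP. Compounds titrated qHTS. Luminescence imaged on CCD.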
HEK293 viab = cell viability loss counter-screen | hit rate 0.12% among 150,000 | Potency, µM (series often up to 57.1 µM), for the others: at the highest dose activity change, negative = cytotoxicity, usual class: cytotoxic | HEK-293-SNCA-luc viability, GF-AFC fluorescence, 24 h;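 note: 0% = DMSO-treated cells and -100% = medium-only wells without cells; nearly all actives have a fitted effect of over 30% in size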
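Cytotoxicity counterscreen: after 24 h compound treatment of genome-edited SNCA-luciferase HEK-293 cells, live-cell protease substrate GF-AFC read by fluorescence after 30 min; activity scaled between DMSO (0%) and medium-only (-100%), curves Hill-fitted.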
HEK293 tox = HEK 293 cell cytotoxicity. HEK 293 viability, ATP luminescence (CellTiter-Glo), 48-72 h. Potency, µM (top dose mostly 115 µM), inactives show at the top dose activity change, negative = cytotoxicity, actives largely listed as inhibitors. hit rate 6.6% among 94,000; note: % is set by controls: 0 for no effect and ±100 for the full control effect; nearly all actives have a fitted effect of over 60% in size
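CellTiter-Glo luminescence (cellular ATP) was read after 48 or 72 hr of compound exposure at 37 degree Celsius. Cells were HEK 293 plated at 250 cells/well.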
SNCA expr inh = inhibitors of alpha-synuclein (SNCA) gene expression; Potency, µM (series often up to 57.2 µM), for the others: top-dose activity change, negative = inhibition, hits mostly inhibitors; HEK-293 SNCA-luciferase knock-in, luminescence, 24 h; hit rate 0.17% among 140,000;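 note: plate controls were DMSO cells for no effect and cell-free wells for full effect; nearly all actives have a fitted effect of over 45% in size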
NIH3T3 tox = cytotoxic compounds in NIH 3T3 cells. AID 1345082. NIH 3T3 viability, CellTiter-Glo ATP luminescence, 48-72 h. Potency, µM (series often up to 96.7 µM), without a hit: at the top dose activity change, negative = cytotoxicity, actives largely listed as inhibitors. hit rate 4.3% among 94,000; note: % is set by controls: 0 for no effect and ±100 for the full control effect; nearly all actives have a fitted effect of over 55% in size
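ATP-dependent luminescence (CellTiter-Glo) served as the viability signal for NIH 3T3 cells treated with compound for 48 or 72 hr at 37 °C.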
NPR1 antag = blocks ANP-stimulated signaling of human Npr1 receptor | HEK293 hNpr1 GloSensor cGMP, ANP-stimulated luminescence | P16066 | Potency, µM (highest dose often 46.3 µM), inactives show at the top dose activity change, negative = inhibition, hits mostly inhibitors | hit rate 1.6% among 76,000; calls by dose curve; note: % is set by controls: 0 for no effect and ±100 for the full control effect; nearly all actives have a fitted effect of over 60% in size
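Compound pre-incubated 30 min at room temperature on GloSensor-loaded HEK293 cells stably carrying hNpr1 and the pGS-40F cGMP biosensor. Stimulation uses hNppA at 0.1 nM final; luminescence is taken at baseline and 20 min post-agonist.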
Npr1 antag conf = confirmation of human Npr1 natriuretic peptide receptor antagonists | HEK293 hNpr1 cGMP GloSensor luminescence, ANP-stimulated | hit rate 76% among 1,400 | shares compounds with NPR1 antag | Potency, µM (top dose mostly 57.6 µM), for inactives: top-dose activity change, negative = inhibition, most hits filed as inhibitors; calls by dose curve; note: nearly all actives have a fitted effect of over 70% in size
NPR2 antag = selectivity test of Npr1 antagonists against human Npr2. shares compounds with NPR1 antag. HEK293 hNpr2 GloSensor cGMP luminescence, CNP-stimulated. Potency, µM (doses to about 57.6 µM), inactives show at the highest dose activity change, negative = inhibition, most hits filed as inhibitors. hit rate 67% among 1,400. AID 1347046; calls by dose curve; note: nearly all actives have a fitted effect of over 70% in size
FLuc inh counter = FLuc enzyme inhibition, Npr1 counter-screen. shares compounds with NPR1 antag. purified FLuc enzyme, luminescence, Km substrate. Potency, µM (highest dose often 57.6 µM), inactives show top-dose activity change, negative = inhibition, usual class: inhibitors. hit rate 0.7% among 1,400. AID 1347047; note: 0% is about no effect
GloSensor ctrl = reduces cGMP signal in GloSensor control cells; shares compounds with NPR1 antag; HEK293 GloSensor cGMP, SNP-stimulated, luminescence; hit rate 69% among 1,400; Potency, µM (doses to about 57.6 µM), without a hit: top-dose activity change, negative = inhibition, actives largely listed as inhibitors; calls by dose curve; note: % is set by controls: 0 for no effect and ±100 for the full control effect; nearly all actives have a fitted effect of over 70% in size
* = called active by the depositor; i = inactive; ? = inconclusive; / = not tested or not shown; [ ] = another dose, or the depositor's remark. In the library only some 7.4% were active in any assay of this set; here they are far more common. Unless noted, calls come from the whole dose curve; as a rule, active = well fitted curve in the direction sought with a large enough effect; inconclusive = small, poorly fitted or top-dose-only effect, or another doubt; inactive = no such curve, though single readings can be large; an effect the other way counts as inactive or inconclusive. Potency is the fitted concentration of half-maximal effect.

SMILES | FLuc inh | HEK293 viab | HEK293 tox | SNCA expr inh | NIH3T3 tox | NPR1 antag | Npr1 antag conf | NPR2 antag | FLuc inh counter | GloSensor ctrl
O=C(c1cc(-c2ccc(F)cc2)c2nncn2n1)N1CCCCC1 | / | -9%[12.5 µM] | -1% | 0% | -5% | / | / | / | / | /
Cc1nn2c(c1-c1cccnc1N1CCOCC1)N(CC1CCOCC1)CCC2 | i | -18%[87.6 µM] | ? | ? | 35µM* | ? | ? | ? | 5%[86.2 µM] | ?
Cn1cc(-c2cnc3[nH]cc(CC(=O)Nc4ccc(C(F)(F)F)cc4)c3c2)cn1 | i | -12%[87.6 µM] | ? | -15%[87.6 µM] | ? | ? | ? | ? | -1%[86.2 µM] | ?
O=C(Nc1cccc(C(F)(F)F)c1)c1cc(-c2ccc(Cl)cc2)on1 | / | 4% | / | 2% | / | / | / | / | / | /
O=C(Nc1ccc(F)cc1F)N[C@H]1[C@H]2CCO[C@H]2[C@@H]1N1CCCCC1 | i | 0% | ? | -1% | -13% | 3% | / | / | / | /
O=C(CCc1ccnc(N2CCCC2)c1)NCc1cccc(Cl)c1 | i | 4% | 3% | 33% | 3% | -4% | / | / | / | /
O=C(Nc1ccc(F)cc1)c1ccc2c(c1)OCCN(c1ccccc1)C2 | i | -20%[87.6 µM] | 56µM* | 23%[87.6 µM] | ? | 32µM* | 40µM* | 40µM* | -14%[86.2 µM] | 40µM*
O=C(c1ccccc1F)N1CCC(n2cc(-c3nc(-c4ccccc4)no3)nn2)C1 (stereo not given) | i | -8% | ? | 6% | ? | 14µM* | 22µM* | 22µM* | -13% | 17µM*
Cc1ccccc1OCC(=O)NC1CCN(c2cc(-c3ccccc3)[nH]n2)CC1 | i | -28% | 25µM* | ? | ? | 11µM* | 15µM* | 22µM* | -2% | 11µM*
O=C(Cc1c[nH]c2ncc(-c3ccccc3)cc12)NC1CCOCC1 | i | -1%[87.6 µM] | ? | ? | ? | -9%[70.6 µM] | / | / | / | /
CC(C)NC(=O)N[C@H]1C[C@@H](Cc2cc(CN3CCN(c4ccccc4)CC3)on2)C1(C)C | i | -2% | ? | ? | ? | 11µM* | 19µM* | 19µM* | 0% | 17µM*
CCCC(=O)N1CCC2(CC1)CC(N(Cc1ccc(F)cc1)C1CC1)CCO2 (stereo not given) | i | -9% | ? | -22% | -18% | -25% | -25% | -5% | 2% | -26%
COc1ccc(-c2noc(CC3CCN(C(=O)c4ccc(C)nc4)CC3)n2)cc1 | i | 11% | ? | ? | ? | 7.1µM* | 5.4µM* | 6.9µM* | -1% | 5.4µM*
Cc1ccc([S+](=O)([O-])NC2CCCN(Cc3ccc(-c4cncnc4)cc3)C2)cc1 (stereo not given) | / | 5%[12.5 µM] | ? | -4% | ? | / | / | / | / | /
CCCNC(=O)N1CCC2(CC1)CC(c1ccccc1)C(=O)N2C (stereo not given) | i | 11% | -11% | 11% | 0% | 11% | / | / | / | /
Cc1ccc(C(CC(=O)N2CCN(c3ccc([N+](=O)[O-])cc3)CC2)c2cn(C)c3ccccc23)cc1 (stereo not given) | i | -13% | ? | 1% | -23% | 0% | / | / | / | /
Cc1nn2c(c1-c1ccccc1Oc1ccccc1)N(Cc1cccc(C#N)c1)CCC2 | i | ? | 8.9µM* | ? | 8.9µM* | 3.2µM* | 2.2µM* | 4.4µM* | -3%[86.2 µM] | 1.8µM*
O=C1CC(c2nc3ccccc3[nH]2)CN1c1cccc(Cl)c1 (stereo not given) | / | -6% | / | -2% | / | / | / | / | / | /
CNC(=O)c1cc(C2CC2)nc2onc(C3CCN([S+](=O)([O-])c4cccs4)C3)c12 (stereo not given) | / | / | ? | / | -27% | / | / | / | / | /
O=C([C@@H]1C[C@H](Oc2cccnc2)CN1C(=O)c1ccncc1)N1CCOCC1 | i | 0% | -7% | -19% | -3% | -2% | / | / | / | /
CC(C)CCN1CCOc2cc(C(=O)NCc3cccs3)ccc2C1 | i | -3%[87.6 µM] | ? | ? | ? | -5%[70.6 µM] | / | / | / | /
COc1ccc(C(C)NC(=O)C2CCN(c3cc(C(F)(F)F)ncn3)CC2)cc1 (stereo not given) | i | 1% | ? | 1% | ? | 16µM* | 24µM* | 27µM* | 2% | 22µM*
COc1ccc(Nc2cnc3ccc(-c4ccc(OC)nc4)nn23)cn1 | i | 2%[87.6 µM] | ? | 11%[87.6 µM] | ? | 2%[70.6 µM] | / | / | / | /
CC(C)c1noc(-c2cn(C3CCN(C(=O)c4ccc(OC(F)(F)F)cc4)C3)nn2)n1 (stereo not given) | i | 5% | ? | ? | ? | 14µM* | 14µM* | 19µM* | 2% | 15µM*
O=C(c1ccc2c(c1)OCO2)N1CCC2(CC1)N=C(c1ccc(Br)cc1)NO2 | i | 17% | ? | 0% | ? | 13µM* | 22µM* | 19µM* | -2% | 17µM*
COc1ccc(-c2cc(-c3ccc([S+](C)(=O)[O-])cc3)cn3cncc23)cc1 | i | -23%[87.6 µM] | ? | -11%[87.6 µM] | ? | -17%[70.6 µM] | / | / | / | /
CC1=C[C@@H](CNC(=O)C2CC2)[C@H](C(C)C)C[C@H]1Cc1nc2ccccc2n1C | i | ? | 45µM* | ? | 100µM* | 25µM* | 31µM* | 35µM* | 3%[86.2 µM] | 25µM*
